A selection: hits, their analogues and other compounds. The true share with any hit is near 19%.
TDP1 cell noCPT: qHTS for Inhibitors of human tyrosyl-DNA phosphodiesterase 1 (TDP1): qHTS in cells in absence of CPT | DT40 Tdp1-/- hTDP1 cells, no CPT, ATP luminescence, 48 h | 420,000 tested, 15% active | Potency, µM (titrated, usually from 46.2 µM), hits mostly inhibitors; further: nearly all actives have a fitted effect of over 55% in size
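Cells were dispensed at 400 per well, compounds added by pin tool, plates incubated ≥48 hr at 37 °C, then CellTiter-Glo added for 30 min at room temperature before luminescence reading. Line: DT40 Tdp1-/- complemented with hTDP1; camptothecin omitted.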
KB-3-1 tox: KB-3-1 parental cell cytotoxicity | KB-3-1 viability, CellTiter-Glo ATP luminescence, 72 h | AID 1347075 | Potency, µM (titrated, usually from 46.1 µM), actives largely listed as cytotoxic | 400,000 tested, 1.4% active; further: nearly all actives have a fitted effect of over 60% in size
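Cytotoxicity measured as CellTiter-Glo luminescence after 72 h at 37 C. Compound titrations were pinned onto drug-naive KB-3-1 parental adenocarcinoma cells grown in DMEM with 10% FBS, and normalized data fitted to concentration-response curves.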
HT1080NT lethal: kills 2HG-producing HT-1080-NT fibrosarcoma cells; HT-1080-NT fibrosarcoma viability, CellTiter-Glo ATP luminescence, 48 h; Potency, µM (titrated, usually from 46.1 µM), usual class: cytotoxic; 360,000 tested, 1.6% active; AID 686970;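 further: NT is the 2HG producing partner of a matched IDH1 knockdown line; nearly all actives have a fitted effect of over 55% in size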
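A 48-hour cytotoxicity screen used HT-1080-NT cells plated 2 hours before compound delivery. ATP-based CellTiter-Glo luminescence measured viability, normalized to DMSO and no-cell controls.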
TDP1 cell CPT: DT40-hTDP1 cell growth loss with CPT | 420,000 tested, 12% active | Potency, µM (titrated, usually from 46.2 µM), hits mostly inhibitors | chicken DT40 Tdp1-/-;hTDP1 cells + 20 nM CPT, ATP luminescence, 48 h | AID 686979; further: nearly all actives have a fitted effect of over 55% in size
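Chicken DT40 Tdp1-/- cells stably complemented with human TDP1 were seeded at 400 cells/well in medium containing 20 nM camptothecin, exposed to pin-transferred compounds, and grown at 37 °C for at least 48 hr. Viability was read as ATP luminescence.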
HT1080 IDH1KD tx: toxicity to HT-1080 IDH1 knockdown cells (counter line); AID 686971; Potency, µM (titrated, usually from 46.1 µM), usual class: cytotoxic; HT-1080 IDH1 knockdown viability, ATP luminescence, 48 h; 360,000 tested, 2% active
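Viability of IDH1-knockdown HT-1080 fibrosarcoma cells was assessed by CellTiter-Glo after 48 h at 37 °C with titrated compound; concentration-effect curves were classified by fit quality and response size.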
KB-V1 MDR tox: KB-V1 MDR subline cytotoxicity. Potency, µM (series often up to 46.1 µM), hits mostly cytotoxic. 400,000 tested, 3.4% active. KB-V1 MDR cells viability, CellTiter-Glo, 72 h. AID 1347076; further: nearly all actives have a fitted effect of over 60% in size
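Readout: CellTiter-Glo luminescence, 10 min after addition. Cells: KB-V1 MDR subline, 72 h at 37 degrees C with compound. Analysis: corrected, normalized data fitted to concentration-effect curves.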
Large screens that a line does not name were inactive. The call rests on the fitted dose curve; in most records, active means well fitted curve in the direction sought with a large enough effect; inconclusive means small, poorly fitted or top-dose-only effect, or another doubt; inactive means no such curve, though single readings can be large; an effect the other way counts as inactive or inconclusive.

CCC(CC)C(=O)N(C)c1c(C)nc2c(OCc3ccccc3OC)cccn12	TDP1 cell noCPT 15µM, HT1080NT lethal inconclusive, TDP1 cell CPT inconclusive
COc1ccc2nc(N3CCCC3)c(C#N)cc2c1	TDP1 cell noCPT inconclusive, KB-V1 MDR tox 13µM
Cc1noc(NS(=O)(=O)c2ccc(NC(=O)c3cc4ccccc4o3)cc2)c1C	none
O=C(CSc1nc2ccccc2n1Cc1ccc(F)c(Cl)c1)N1CCN(c2ccc(F)cc2)CC1	TDP1 cell noCPT 9.2µM, TDP1 cell CPT 18µM, KB-V1 MDR tox inconclusive (no result: HT1080NT lethal, HT1080 IDH1KD tx)
CN(C)C(=O)N1CCC(C(=O)N2CCCC(C(=O)c3ccc(C(C)(C)C)cc3)C2)CC1 (configuration not stated)	TDP1 cell noCPT 16µM, TDP1 cell CPT inconclusive
CC(C)CN(C(=O)c1ccco1)C1CCS(=O)(=O)C1 (configuration not stated)	KB-V1 MDR tox inconclusive
Cc1ccc(/C=C2/Sc3ccccc3N(CC(=O)NCCCOC(C)C)C2=O)cc1	TDP1 cell noCPT inconclusive, TDP1 cell CPT inconclusive, KB-V1 MDR tox 23.1µM
CCN(CC)C(=O)CSc1nc2c(sc(=S)n2CC)c(=O)n1-c1ccccc1	KB-3-1 tox inconclusive, KB-V1 MDR tox inconclusive
Cc1cc(C)c(NC(=O)CSc2nc3ccc(N4C(=O)c5ccccc5C4=O)cc3s2)c(C)c1	none
N#Cc1ccc(N/N=C/c2ccccc2)c([N+](=O)[O-])c1	TDP1 cell noCPT inconclusive, KB-3-1 tox inconclusive
Cc1cc(N2CCN(c3ccccc3)CC2)nc(NCc2ccccc2)n1	TDP1 cell noCPT 16µM, TDP1 cell CPT 21µM
O=C(CSc1nc2ccccc2c(=O)n1Cc1ccco1)NCc1ccco1	TDP1 cell noCPT inconclusive, TDP1 cell CPT inconclusive
Cc1ccc(S(=O)(=O)Nc2cc3c(cc2NCc2ccccc2)n(C)c(=O)n3C)c(C)c1	TDP1 cell noCPT 23µM, TDP1 cell CPT 8.2µM, KB-V1 MDR tox inconclusive (no result: HT1080NT lethal, HT1080 IDH1KD tx)
CC(C)(C)c1ccc(CSc2nnc(-c3ccccn3)n2Cc2ccco2)cc1	TDP1 cell noCPT inconclusive, KB-3-1 tox inconclusive, HT1080NT lethal inconclusive, TDP1 cell CPT inconclusive, HT1080 IDH1KD tx inconclusive
Cc1ccccc1C1(CC(=O)N2CCOCC2)CC(=O)N(Cc2cccnc2)C1=O (configuration not stated)	none (no result: KB-3-1 tox, HT1080NT lethal, HT1080 IDH1KD tx, KB-V1 MDR tox)
CN1C[C@@H]2[C@@H]3C(=O)N(C)C(=O)[C@@H]3[C@](C)(C1=O)N2C(=O)c1ccc(Cl)cc1	none
CCN1C(=O)N[C@H](c2ccccc2)C(C(C)=O)=C1C	none
Cc1ccc(C)c(N(CC(=O)NC2CCCC2)C(=O)c2cc3cc4cc(C)ccc4nc3s2)c1	TDP1 cell noCPT 11.2µM, TDP1 cell CPT 8.2µM, KB-V1 MDR tox inconclusive
Cc1cc(C)nc(-n2nc(C)c3c2N(Cc2ccccc2F)C(=O)CC3c2ccc(Cl)cc2)n1 (configuration not stated)	TDP1 cell noCPT 23.1µM, TDP1 cell CPT 23.1µM (no result: HT1080NT lethal, HT1080 IDH1KD tx)
O=C(NCc1cccnc1)c1ccc(N2CCOCC2)c([N+](=O)[O-])c1	TDP1 cell noCPT 16µM, TDP1 cell CPT inconclusive
COc1ccc(-c2[nH]ncc2CNC(C)c2ccccc2Cl)cc1F (configuration not stated)	TDP1 cell noCPT 23µM, TDP1 cell CPT 16µM
COc1cccc(CNC(=O)C2CCN(C(=O)c3cnn(-c4ccccc4)c3-n3cccc3)CC2)c1	TDP1 cell noCPT inconclusive, TDP1 cell CPT inconclusive (no result: HT1080NT lethal, HT1080 IDH1KD tx)
Cc1ccc(NS(=O)(=O)c2cc(C(=O)N3CCc4ccccc4C3)ccc2Cl)cc1	TDP1 cell noCPT inconclusive, HT1080NT lethal inconclusive, TDP1 cell CPT inconclusive, KB-V1 MDR tox 16µM
c1ccc(-n2ncc3c(NCc4ccc5c(c4)OCO5)ncnc32)cc1	TDP1 cell noCPT inconclusive, HT1080NT lethal inconclusive, HT1080 IDH1KD tx inconclusive, KB-V1 MDR tox 21µM
CCc1ccccc1NC(=O)CSCc1cnn(-c2ccccc2)c1-n1cccc1	TDP1 cell noCPT inconclusive, TDP1 cell CPT inconclusive (no result: HT1080NT lethal, HT1080 IDH1KD tx)
COc1ccc(N(CC(=O)Nc2cc(Cl)ccc2C)S(=O)(=O)c2c(C)noc2C)cc1	TDP1 cell noCPT 3.66µM, KB-3-1 tox 5.8µM, HT1080NT lethal 5.8µM, TDP1 cell CPT 2.91µM, HT1080 IDH1KD tx inconclusive, KB-V1 MDR tox inconclusive
CC(C)CC1C(=O)N(Cc2cn(CC3CCCCC3)nn2)CCS(=O)(=O)N1Cc1ccc(-c2ccncc2)cc1 (configuration not stated)	TDP1 cell noCPT 15µM, TDP1 cell CPT inconclusive
O=C(c1cccs1)c1ccccc1Cc1cccs1	TDP1 cell CPT inconclusive
